Measurements from publication PMC6212833.
The full ranking holds about 2,000 compounds; the median of “B-score” is about -0.0024, and the highest 2% start at about 4. What follows is part of a selection rich in the highest values, with near analogues and random picks from the rest.

test system: Balamuthia mandrillaris (ATCC PRA-291) trophozoites, axenic culture; assay: primary screen, b score; settings: 20 µM
How it was run: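 Trophozoites (3,000/well) in axenic medium exposed to library drugs at 20 µM in 0.2% DMSO for 72 h; viability by CellTiter Glo luminescence at 2, 4 and 8 h. Controls: vehicle and freeze-thaw amoeba lysate; B-score corrects row, column and edge effects.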

Row | Structure (SMILES) | B-score
1 | O=c1[nH]c(=O)c2ccccc2o1 | 1.88
2 | C(=C\c1ccccc1)/CN1CCN(C(c2ccccc2)c2ccccc2)CC1 [255681-L2] | 0.414
3 | Cc1cn[nH]c1 [285621-L4] | 2.94
4 | Cc1cc(-c2ccc(/N=N/c3ccc4c(S(=O)(=O)O)cc(S(=O)(=O)O)c(N)c4c3O)c(C)c2)ccc1/N=N/c1ccc2c(S(=O)(=O)O)cc(S(=O)(=O)O)c(N)c2c1O | 11
5 | CN(C)CC(c1ccc(O)cc1)C1(O)CCCCC1 (stereo not drawn) | -2.24
6 | Nc1nc(O)c2nc(CNc3ccc(C(=O)N[C@@H](CCC(=O)O)C(=O)O)cc3)cnc2n1 [131189-L3] | -0.599
7 | C[N+](C)(C)CCOP(=O)([O-])OP(=O)(O)OC[C@H]1O[C@@H](n2ccc(N)nc2=O)[C@H](O)[C@@H]1O | -1.73
8 | CN(C)c1ccc(C(=C2C=CC(=[N+](C)C)C=C2)c2ccc(N(C)C)cc2)cc1 | 9.22
9 | O=C(OOC(=O)c1ccccc1)c1ccccc1 | -0.0136
10 | CC(C)(C)CC(C)(C)c1cc(Cc2cc(C(C)(C)CC(C)(C)C)cc(-n3nc4ccccc4n3)c2O)c(O)c(-n2nc3ccccc3n2)c1 | -1.88
11 | Cc1ccc(-c2ncc(Cl)cc2-c2ccc(S(C)(=O)=O)cc2)cn1 | 2.78
12 | Cc1nc2n(c(=O)c1CCN1CCC(c3noc4cc(F)ccc34)CC1)CCC[C@H]2O | 0.893
13 | OCC(S)CS (stereo not drawn) | 8.18
14 | CC(O)Cn1cnc2c1c(=O)n(C)c(=O)n2C (stereo not drawn) | -3.33
15 | NS(=O)(=O)c1cc(C2(O)NC(=O)c3ccccc32)ccc1Cl (stereo not drawn) | 0.358
16 | O[C@H]1[C@H](O)[C@@H](O)[C@H](O)[C@@H](O)[C@H]1O | -1.95
17 | CC(C)/N=C(N)/N=C(\N)Nc1ccc(Cl)cc1 [131550-L3] | -1.38
18 | N=C(NCCCCCCNC(=N)NC(=N)Nc1ccc(Cl)cc1)NC(=N)Nc1ccc(Cl)cc1 | 20.8
19 | CC(C)/N=C(N)/N=C(\N)Nc1ccc(Cl)cc1 [131550-L2] | 0.326
20 | Cc1cccc(C)c1NC(=O)C(C)N (stereo not drawn) | 0.0863

Row | Structure (SMILES) | B-score
21 | CC[C@@H](CO)NC(=O)[C@@H]1C=C2c3cccc4c3c(cn4C)C[C@H]2N(C)C1 [756841-L1] | 0.825
22 | CC(=O)Oc1cc2c(s1)CCN([C@H](C(=O)C1CC1)c1ccccc1F)C2 | 0.0184
23 | CN[C@@H]1[C@@H](O[C@H]2O[C@H](CO)[C@@H](N)[C@H](O)[C@H]2O)O[C@H]2C[C@@H](N)[C@H](O[C@H]3[C@H](O)[C@@H](O)[C@H](N)C[C@@H]3N)O[C@@H]2[C@@H]1O | -1.36
24 | O=C(O)c1ccccc1-c1c2cc(I)c(=O)c(I)c-2oc2c(I)c(O)c(I)cc12 | 14.8
25 | N[C@@H]1[C@H]2CN(c3nc4c(cc3F)c(=O)c(C(=O)O)cn4-c3ccc(F)cc3F)C[C@@H]12 | -1.05
26 | C#C[C@]1(O)CCC2C3CCc4cc(OC)ccc4C3CC[C@@]21C (stereo partly drawn) | -0.0352
27 | COc1cc2c(cc1OC)C(=O)C(CC1CCN(Cc3ccccc3)CC1)C2 (stereo not drawn) | -0.41
28 | c1ccc2c(c1)Nc1ccccc1S2 | 0.971
29 | CC(=O)N[C@@H]1[C@@H](C(O)[C@H](O)CO)O[C@](O)(C(=O)O)C[C@@H]1O (stereo partly drawn) | -1.13
30 | Cc1nc(Nc2ncc(C(=O)Nc3c(C)cccc3Cl)s2)cc(N2CCN(CCO)CC2)n1 [756746-L1] | 8.3
31 | Cc1nc(Nc2ncc(C(=O)Nc3c(C)cccc3Cl)s2)cc(N2CCN(CCO)CC2)n1 [756746-L2] | 1.19
32 | C[C@H]1O[C@@H](O[C@H]2[C@@H](O)C[C@H](O[C@H]3[C@@H](O)C[C@H](O[C@H]4CC[C@@]5(C)[C@H](CC[C@@H]6[C@@H]5CC[C@]5(C)[C@@H](C7=CC(=O)OC7)CC[C@]65O)C4)O[C@@H]3C)O[C@@H]2C)C[C@H](O)[C@@H]1O | -0.38
33 | CC(=O)Oc1ccccc1C(=O)Nc1ncc([N+](=O)[O-])s1 | -0.287
34 | C=C1C[C@@H]2[C@H](CC[C@]3(C)C(=O)CC[C@@H]23)[C@@]2(C)C=CC(=O)C=C12 | 7.82
35 | C[C@]12CC[C@H](O)CC1=CCC1C2CC[C@]2(C)C(=O)CC[C@@H]12 (stereo partly drawn) | 0.449
36 | C=C1CC2C(CC[C@]3(C)C(=O)CCC23)[C@@]2(C)C=CC(=O)C=C12 (stereo partly drawn) | -0.0158
37 | CCN1CCN(c2cc3c(cc2F)c(=O)c(C(=O)O)cn3C2CC2)CC1 | -2.37
38 | CO/N=C(\C(=O)N[C@@H]1C(=O)N2C(C(=O)O)=C(COC(C)=O)CS[C@H]12)c1csc(N)n1 | 2.94
39 | N[C@@H](Cc1ccccc1)C(=O)O | -1.27
40 | C#CC1(O)CCC2C3CCC4=C/C(=N/O)CCC4C3CCC21CC (stereo not drawn) | -0.44

Row | Structure (SMILES) | B-score
41 | CC(C)(O)c1ccccc1CC[C@@H](SCC1(CC(=O)O)CC1)c1cccc(/C=C/c2ccc3ccc(Cl)cc3n2)c1 | -1.02
42 | Oc1c(Cl)cc(Cl)cc1Sc1cc(Cl)cc(Cl)c1O | -2.1
43 | CC(=O)OCC1=C(C(=O)O)N2C(=O)[C@@H](NC(=O)Cc3cccs3)[C@H]2SC1 | 4.7
44 | CC(=O)OCC1=C(C(=O)O)N2C(=O)[C@@H](NC(=O)CC#N)[C@H]2SC1 | -1.27
45 | CC(=O)OCC1=C(C(=O)O)N2C(=O)[C@@H](NC(=O)CSc3ccncc3)[C@H]2SC1 | -1.22
46 | Cc1cn([C@H]2C[C@H](N=[N+]=[N-])[C@@H](CO)O2)c(=O)[nH]c1=O [735592-L3] | -1.48
47 | CC(C)(C)NC(=O)[C@H]1C[C@@H]2CCCC[C@@H]2CN1C[C@@H](O)[C@H](Cc1ccccc1)NC(=O)[C@@H](CC(N)=O)NC(=O)c1ccc2ccccc2n1 | -1.24
48 | NC[C@@H]1O[C@H](O[C@@H]2[C@@H](CO)OC(O[C@@H]3[C@@H](O)[C@H](N)C[C@H](N)[C@H]3OC3O[C@H](CN)[C@@H](O)[C@H](O)[C@H]3N)[C@@H]2O)[C@H](N)[C@@H](O)[C@@H]1O (stereo partly drawn) | 0.82
49 | CC[C@H]1OC(=O)[C@H](C)[C@@H](O[C@H]2C[C@@](C)(OC)[C@@H](O)[C@H](C)O2)[C@H](C)[C@@H](O[C@@H]2O[C@H](C)C[C@H](N(C)C)[C@H]2O)[C@](C)(O)C[C@@H](C)/C(=N\OCOCCOC)[C@H](C)[C@@H](O)[C@]1(C)O | 0.27
50 | CCC1=C(C)CN(C(=O)NCCc2ccc(S(=O)(=O)NC(=O)N[C@H]3CC[C@H](C)CC3)cc2)C1=O | 1.92
51 | CC(C)c1nc(N(C)S(C)(=O)=O)nc(-c2ccc(F)cc2)c1/C=C/[C@@H](O)C[C@@H](O)CC(=O)O | 3.13
52 | COCc1c(C(C)C)nc(C(C)C)c(/C=C/[C@@H](O)C[C@@H](O)CC(=O)O)c1-c1ccc(F)cc1 | 13.3
53 | O=C(O)C[C@H](O)C[C@H](O)/C=C/c1c(C2CC2)nc2ccccc2c1-c1ccc(F)cc1 | -0.609
54 | CC(C)NC[C@H](O)COc1cccc2ccccc12 | -4.66
55 | CC[N+](CC)(CC)CCOc1cccc(OCC[N+](CC)(CC)CC)c1OCC[N+](CC)(CC)CC | 5.36
56 | CC(C)NCC(O)COc1cccc2ccccc12 (stereo not drawn) | 0.797
57 | CC(Cc1ccccc1)(NC(=O)CN)c1ccccc1 (stereo not drawn) | 1.27
58 | CC[C@H]1CN2CCC1C[C@@H]2[C@@H](O)c1ccnc2ccc(OC)cc12 (stereo partly drawn) | 0.0568
59 | CCCCC1(COC(=O)CCC(=O)O)C(=O)N(c2ccccc2)N(c2ccccc2)C1=O | -1.04
60 | O=C1CC[C@@H](N2C(=O)c3ccccc3C2=O)C(=O)N1 | -1.22
